Bioassay records as filed in PubChem.
Hits are enriched below; roughly 2.1% of the tested compounds scored in any of these assays.
SIRT5 inh = inhibitors of human sirtuin-5 desuccinylase; AID 652115; inhibition, % at 15 µM; 1.1% of 330,000 active; Purified SirT5, succinyl-peptide AMC, trypsin-coupled fluorescence; in the data active = inhibition above about 15%
Target sequence (Q9NXA8 whole entry, looked up): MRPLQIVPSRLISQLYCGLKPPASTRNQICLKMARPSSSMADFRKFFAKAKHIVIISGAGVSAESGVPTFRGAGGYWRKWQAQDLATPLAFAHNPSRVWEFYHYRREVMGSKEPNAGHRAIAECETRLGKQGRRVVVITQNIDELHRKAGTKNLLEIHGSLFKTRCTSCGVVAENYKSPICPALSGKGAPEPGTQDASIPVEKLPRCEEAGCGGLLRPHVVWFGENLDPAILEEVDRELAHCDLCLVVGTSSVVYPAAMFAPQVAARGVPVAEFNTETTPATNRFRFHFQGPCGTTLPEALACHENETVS
NSD2 HMT inh = inhibitors of human histone methyltransferase NSD2. NSD2 peptide methylation, AlphaScreen, 120 min. inhibition, % at 12.5 µM. 0.54% of 310,000 active; in the data active = inhibition above about 50%
PfHsp90 yeast 2 = reduces growth (ATP signal) of yeast expressing P. falciparum Hsp90. S. cerevisiae expressing PfHsp90, BacTiter-Glo ATP, 48 h; yeast lacking PDR1 and PDR3 efflux regulators. inhibition, % at 9.4 µM. 0.32% of 310,000 active;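 active = every replicate shows inhibition above about 80%, whatever the replicate mean, limit read from the data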;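 note: 0% = DMSO neutral controls and 100% = 20 µM radicicol positive controls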
ARNT TACC3 PPI = ARNT/TACC3 interaction disruption. AID 623870. 0.66% of 390,000 active. inhibition, % at 9.99 µM. AlphaScreen His-ARNT PAS-B/GST-TACC3 binding, luminescence; TACC3 fragment carries E629A point mutation;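 active = mean inhibition of replicates at least 50% and at least half of replicates each reaching 50%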;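 note: 0% = complete ARNT plus TACC3 wells and 100% = ARNT alone without TACC3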
CASP6 VEID inh = inhibitors of human caspase-6; AID 686996; purified caspase-6, Z-VEID-R110 cleavage fluorescence; P55212; 0.53% of 350,000 active; inhibition, % at 12.5 µM;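 active = mean inhibition across replicates at least about 35%, with every replicate also reaching that limit, limit read from the data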;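 note: 0% = median of neutral control wells and 100% = no fluorescence left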
Target sequence (P55212 24-179 limits assumed): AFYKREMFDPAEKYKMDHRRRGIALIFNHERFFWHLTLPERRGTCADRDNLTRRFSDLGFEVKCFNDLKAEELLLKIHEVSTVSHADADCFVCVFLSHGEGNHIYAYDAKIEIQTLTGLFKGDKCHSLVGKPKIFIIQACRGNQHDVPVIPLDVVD
Target sequence (P55212 194-293 limits assumed): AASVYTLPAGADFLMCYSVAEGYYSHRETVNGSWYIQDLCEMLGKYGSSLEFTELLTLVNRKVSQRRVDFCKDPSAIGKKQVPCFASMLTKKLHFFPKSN
Starred values were filed as active, the others as inactive; . = no result given; ! = not confirmed by another sample.

SMILES	SIRT5 inh	NSD2 HMT inh	PfHsp90 yeast 2	ARNT TACC3 PPI	CASP6 VEID inh
COC(=O)CCC(=O)OC1(C)C(=O)C=C2C=C(C3CC3)N(CCCCO)C=C2C1=O (stereo unspecified)	-1	.	3	32*	37*
C[C@H](CO)N1C[C@H](C)[C@@H](CN(C)CC2CC2)Oc2cc(-c3cccc(C#N)c3)ccc2S1(=O)=O	16*	.	.	-1	0
COc1cccc(S(=O)(=O)N[C@H]2CC[C@@H](CC(=O)NCc3ccc(Cl)cc3)O[C@H]2CO)c1	0	.	.	36*	0
CCC(=O)N(C)C[C@@H]1Oc2cc(C#Cc3ccncc3)ccc2S(=O)(=O)N([C@@H](C)CO)C[C@@H]1C	1	.	.	-4	0
O=C(NCC[C@H]1CC[C@H](NC(=O)C2CCC2)[C@@H](CO)O1)c1ccc(F)cc1	-2	.	.	-16	0
O=C(CN1CC(=O)Oc2ccccc21)OCC(=O)c1ccc(Br)cc1	.	5	0	71*	.
Cn1ccnc1SC(C(=O)O)c1ccccc1 (stereo unspecified)	102*	0	-4	-4	-1
CC(C)(C)C(=O)C(Cl)C(=O)Nc1ccccc1 (stereo unspecified)	-1	4	107*	-3	0
CCOC(=O)c1ccc(NC(=O)CC2C(=O)OCCN2CC)cc1 (stereo unspecified)	-2	-2	108*	1	-2
CCCc1ccc(Oc2cn[nH]c2-c2ccc(O)c(C)c2O)cc1	.	.	142*	6	.
c1ccc(-c2n[nH]c(-c3ccccn3)n2)cc1	.	0	1	57*	.
C[C@@H](NC(=O)C[C@H]1C=C[C@H](NC(=O)CN2CCOCC2)[C@@H](CO)O1)c1ccccc1	-1	.	.	26	0
NC(=S)NN=C1CSSC1	.	-4	.	.	.
O=C1Nc2ccccc2/C1=C/C(=O)c1cccs1	.	2	-29	-1	.
Cc1cc(-c2ccc(F)cc2)nc2cc(C(N)=O)nn12	.	3	21	41*	.
COc1ccccc1C(=O)Nc1ccc2c(c1)nc1n2CCN(Cc2ccccc2)C1	-2	-1	-14	12	-2
CC=Cc1ccc2n(c1=O)C[C@H]1[C@H](CO)[C@@H](C(=O)NC3CCC3)N(CC)[C@@H]21 (mixture of isomers)	-1	.	.	.	1
COc1ccc(NC(=O)Nc2ccc3c(c2)C(=O)N([C@H](C)CO)C[C@@H](C)[C@@H](CN(C)Cc2ccc(-c4ccccc4)cc2)O3)cc1	19*	.	.	4	-1
C[C@@H]1CN([C@H](C)CO)C(=O)Cc2cc(NC(=O)CCCN(C)C)ccc2O[C@@H]1CN(C)Cc1ccc(-c2ccccc2)cc1	99*	.	.	27	3
C[C@H]1CN([C@@H](C)CO)C(=O)c2cc(NC(=O)Nc3ccc(C(F)(F)F)cc3)ccc2O[C@H]1CN(C)Cc1ccc2c(c1)OCO2	0	.	.	0	0
COc1ccc(CCN2CC(C(=O)NCCc3ccc(C)cc3)CC2=O)cc1OC (stereo unspecified)	-3	1	10	-2	48*
C[C@H](CO)N1C[C@H](C)[C@H](CN(C)CC2CC2)Oc2c(NC(=O)c3ccc(-c4nccs4)cc3)cccc2C1=O	0	.	.	.	1
COc1ccccc1NC(=O)COC(=O)CCC1CCCC1	6	-7	.	-6	1
Cc1cc(/C=C\c2ccc3cc(N(C)C)ccc3[n+]2C)c(C)n1-c1ccccc1	.	.	108*	3	.
C[C@H]1CCCCO[C@H](CN(C)C(=O)C2CCCCC2)[C@@H](C)CN([C@@H](C)CO)C(=O)c2cc(NC(=O)CCCN(C)C)ccc2O1	.	.	.	-2	.
SMILES	SIRT5 inh	NSD2 HMT inh	PfHsp90 yeast 2	ARNT TACC3 PPI	CASP6 VEID inh
COCC(=O)Nc1ccc2c(c1)[C@H]1C[C@@H](CC(=O)NCc3ccncc3)O[C@@H](CO)[C@H]1O2	4	.	.	-1	-6
Cn1c(SCCOc2ccccc2Cl)nnc1-c1ccncc1	-3	-3	2	3	35*
CCOc1ccc(C(=O)CN2CCN(S(=O)(=O)c3ccc(F)cc3)CC2)cc1	.	0	22	1	.
C[C@@H]1CN([C@H](C)CO)S(=O)(=O)c2ccc(C3=CCCCC3)cc2O[C@@H]1CN(C)C(=O)Cc1cccnc1	15*	.	.	4	-2
Cn1c(=O)c2c(-c3ccccc3)n(-c3cccc(O)c3)cc2n(C)c1=O	39*	.	.	.	5
C[C@@H]1CN([C@H](C)CO)S(=O)(=O)c2ccc(/C=C/c3ccccc3)cc2O[C@H]1CN(C)C(=O)Nc1ccc(F)cc1	-3	.	.	29	-2
C[C@H](CO)N1C[C@H](C)[C@@H](CN(C)Cc2ccc(C(=O)Nc3ccccc3N)cc2)Oc2ccc(NC(=O)Cc3cn(C)c4ccccc34)cc2CC1=O	4	.	.	12	1
CC(=O)Nc1ccc(/C(C)=N/NC(=O)c2ccc(CN3CCOCC3)cc2)cc1	35*	-6	25	.	-5
O=C(O)/C(=C\c1cccc([N+](=O)[O-])c1)c1ccc(S(=O)(=O)N2CCCCC2)s1	1	4	21	-3	41*
COc1ccc(S(=O)(=O)N(C)C[C@@H]2OCCCC[C@H](C)Oc3ccc(NS(=O)(=O)c4cccs4)cc3C(=O)N([C@@H](C)CO)C[C@H]2C)cc1	19*	.	.	0	-3
COc1ccc(/C=C2\SC(=S)N(C(C(=O)O)c3ccccc3)C2=O)c(OC)c1 (stereo unspecified)	12	.	-17	6	15
C[C@H](CO)N1C[C@H](C)[C@@H](CN(C)Cc2ccc(Oc3ccccc3)cc2)Oc2ccc(NS(=O)(=O)c3cn(C)cn3)cc2C1=O	-4	.	.	-9	0
CC(=O)c1ccccc1NS(=O)(=O)c1cccc2nsnc12	-2	2	0	0	56*
O=C(Nc1nc(-c2cccs2)cs1)c1ccco1	1	2	-1	-1	.
O=C(C1CCC1)N1CC2(C1)[C@H](c1ccccc1)[C@H](CO)N2C(=O)c1cccnc1	-2	.	.	.	-4
